In the library only some 1.5% were active in any assay of this set; here they are far more common.
Coupling enz – inhibits coupling enzyme system, counter-screen for aldolase hits | activity change, negative = inhibition, % at 58.2 µM, hits read low | AID 2472 | coupling enzyme system counterscreen, AmpLite Red fluorescence | actives 0.67% (n = 290,000); in the data active means activity change below about -30%
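Counterscreen lacking aldolase: glyceraldehyde-3-phosphate coupling-enzyme reagent preincubated 10 min at RT with compound (at 57.5 uM final), then substrate/coupling system with AmpLite Red added; fluorescence read at 525/598 nm after 20 min RT.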
GALK inhibitor – blocks human galactokinase activity | P51570 | Purified GALK, Kinase-Glo residual ATP luminescence | Potency, µM (titrated, usually from 57.5 µM), for inactives: top-dose activity change, negative = inhibition, hits mostly inhibitors | actives 0.007% (n = 270,000) | AID 1868; further: potency means the concentration at half of the fitted maximal effect
Target sequence (P51570 whole entry, looked up): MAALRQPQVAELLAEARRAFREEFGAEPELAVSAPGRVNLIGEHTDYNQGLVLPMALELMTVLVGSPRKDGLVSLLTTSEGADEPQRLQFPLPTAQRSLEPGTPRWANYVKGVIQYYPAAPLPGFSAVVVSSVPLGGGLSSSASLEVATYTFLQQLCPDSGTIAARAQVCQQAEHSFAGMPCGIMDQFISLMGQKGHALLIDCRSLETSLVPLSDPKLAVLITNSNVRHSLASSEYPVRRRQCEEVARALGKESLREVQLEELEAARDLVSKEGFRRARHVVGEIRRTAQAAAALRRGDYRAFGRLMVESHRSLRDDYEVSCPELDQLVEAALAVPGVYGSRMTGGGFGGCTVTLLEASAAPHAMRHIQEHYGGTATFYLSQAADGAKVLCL
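Galactose (100 uM) and ATP (35 uM) were turned over by 5 nM GALK for 1 h at RT. Kinase-Glo Plus then converted the remaining ATP into a luminescent signal.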
TrxR1 substrate – substrates of rat thioredoxin reductase 1; O89049; actives 0.01% (n = 390,000); AID 588456; Potency, µM (titrated, usually from 114 µM), without a hit: at the highest dose activity change, negative = substrate turnover; purified TrxR1 substrate turnover, NADPH consumption readout; further: potency means the concentration at half of the fitted maximal effect; nearly all actives have a fitted effect of over 50% in size
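Rat TrxR1, dispensed at 90 nM, was prereduced with 400 uM NADPH (final) for 5 min at ~22 deg C, then incubated with compound 15 min before 400 uM selenite. A first-read NADPH fluorescence drop versus no-compound background flagged substrates.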
TrxR1 inh – rat TrxR1 inhibition; O89049; recombinant rTrxR1, NADPH fluorescence consumption, selenite substrate; Potency, µM (series often up to 114 µM), for the others: at the top dose activity change, negative = inhibition, hits mostly inhibitors; actives 1% (n = 390,000); AID 588453; further: potency means the concentration at half of the fitted maximal effect; nearly all actives have a fitted effect of over 65% in size
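Rat TrxR1 (90 nM in the dispensed reagent) was pre-reduced with 400 uM NADPH for 5 min at room temperature, then incubated with compound for 15 min. After 400 uM selenite was added, NADPH fluorescence (Ex 340/Em 450 nm) was followed for 8 min.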
USP1-UAF1 inh – USP1/UAF1 (human) deubiquitinase inhibition; recombinant USP1/UAF1, Ub-Rhodamine cleavage fluorescence; O94782; actives 0.23% (n = 390,000); Potency, µM (highest dose often 57.1 µM), for inactives: top-dose activity change, negative = inhibition, most hits filed as inhibitors; further: potency means the concentration at half of the fitted maximal effect; nearly all actives have a fitted effect of over 60% in size
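1 nM enzyme complex + cpd, 15 min RT; start with Ub-Rho 150nM final; kinetic fluorescence ex 480/em 540, 6 reads q60 s. Buffer 50mM HEPES pH 7.8, 0.5mM EDTA, 0.1 mg/ml BSA, 1mM TCEP, 0.01% Tween-20.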
* marks the source's active call; other numbers are inactive results; [ ] = remark or other dose. Unless noted, the call rests on the fitted dose curve; in most records, active means well fitted curve in the direction sought with a large enough effect; inconclusive means small, poorly fitted or top-dose-only effect, or another doubt; inactive means no such curve, though single readings can be large; an effect the other way counts as inactive or inconclusive. On the % scale 0 is the no-effect control and ±100 the full control effect.

`O=c1[nH]c2ccccc2c(O)c1O` gave Coupling enz -73*, GALK inhibitor 1%, TrxR1 substrate 49%, TrxR1 inh 13% and USP1-UAF1 inh -7%.
CCc1nnc(NS(=O)(=O)c2ccc(NC(=S)NC(=O)/C=C/c3ccc(C(C)C)cc3)cc2)s1 was read as Coupling enz 7, GALK inhibitor -2%, TrxR1 substrate -11%, TrxR1 inh inconclusive and USP1-UAF1 inh 25µM*.
For O=[N+]([O-])c1ccc(-c2cc3ccccc3[nH]2)cc1 the results were TrxR1 substrate -1% and TrxR1 inh 11%.
Nc1ccc(O)cc1C(=O)OCC(=O)C12CC3CC(CC(C3)C1)C2 was read as Coupling enz -47*, GALK inhibitor 6%, TrxR1 substrate 15%[57.1 µM], TrxR1 inh 4%[57.1 µM] and USP1-UAF1 inh -12%.
Screening S=C(Nc1ccc2nccnc2c1)N1CCOCC1 returned Coupling enz -34*, GALK inhibitor -2%, TrxR1 substrate 5%[57.1 µM], TrxR1 inh 5%[57.1 µM] and USP1-UAF1 inh 2%.
O=C(c1ccc(S(=O)(=O)Cc2cc(F)ccc2F)c([N+](=O)[O-])c1)N1CCCC1 was read as Coupling enz -6, GALK inhibitor -1%, TrxR1 substrate -9%[57.1 µM], TrxR1 inh 10µM* and USP1-UAF1 inh -6%.
For O=C(c1nnsc1S(=O)c1ccc(Cl)cc1)N1CCOCC1 (stereo not given) the results were Coupling enz 0, GALK inhibitor 10%, TrxR1 substrate 10%[57.1 µM], TrxR1 inh 3.5µM* and USP1-UAF1 inh -24%.
For Cc1ccc(-c2csc3ncnc(Sc4nnnn4-c4ccccc4)c23)cc1 the results were TrxR1 substrate 3% and TrxR1 inh 25%.
Screening O=C(Nc1ccc(F)c(F)c1)c1cnn2c1NC(=C1CC1)C=C2C(F)F returned TrxR1 substrate -3% and TrxR1 inh 12%.
`c1nc2nc(Nc3ccc(N4CCOCC4)cc3)nc(NC3CCCCC3)c2[nH]1` gave Coupling enz -5.
For CC(=O)Nc1ccc(NC(=O)c2nc(SCc3ccccc3F)ncc2Cl)cc1 the results were TrxR1 substrate 8% and TrxR1 inh 16%[0.0914 µM].
Screening COc1cc2[nH]c(=S)nc(Nc3ccc(NC(C)=O)cc3)c2cc1OC returned Coupling enz -1, GALK inhibitor -1%, TrxR1 substrate -2%, TrxR1 inh 10µM* and USP1-UAF1 inh -9%.
Screening CCN(CC)c1nc(NC2CCN(C)CC2)c2cc(OC)c(OC)cc2n1 returned TrxR1 substrate 43% and TrxR1 inh -19%.
For Cc1ccc2c(CC(=O)N(Cc3ccc(Cl)cc3)Cc3ccco3)coc2c1 the results were TrxR1 substrate -12%, TrxR1 inh 50µM* and USP1-UAF1 inh inconclusive.
`CC(C)c1ccc(S(=O)(=O)/N=C2/C=CC(=O)c3ccccc32)cc1` gave Coupling enz -53* and GALK inhibitor 1%.
Screening COc1cc(/C=C2\C=Cc3ccccc32)ccc1N(C)C returned TrxR1 substrate -2% and TrxR1 inh -23%.
`COC(=O)CN1C(=O)C2(C(C#N)=C(N)Oc3c2c(C)nn3-c2ccccc2)c2ccccc21` (stereo not given) gave Coupling enz -50*, GALK inhibitor -6%, TrxR1 substrate -4%[57.1 µM], TrxR1 inh -1%[57.1 µM] and USP1-UAF1 inh -8%.
Cc1cc(C)c2[nH]c(=O)c(C(c3nnnn3CC3CCCO3)N3CCC(C)CC3)cc2c1 (stereo not given) was read as Coupling enz -4, GALK inhibitor -2%, TrxR1 substrate 7%[57.1 µM], TrxR1 inh 20µM* and USP1-UAF1 inh -16%.
`COc1ccc(OC)c(C(=O)CSc2nc3cccnc3n2C)c1` gave Coupling enz -40*, GALK inhibitor 1%, TrxR1 substrate 1%, TrxR1 inh 9% and USP1-UAF1 inh -6%.
For Cc1ccc(NS(=O)(=O)c2cc(N)ccc2Cl)c(C)c1 the results were Coupling enz -33*, GALK inhibitor -1%, TrxR1 substrate -3%, TrxR1 inh 5% and USP1-UAF1 inh inconclusive.
Cc1cc2nc3ccc(=[N+](C)C)cc-3sc2cc1N was read as Coupling enz -42*, GALK inhibitor 13%, TrxR1 substrate -16%[57.1 µM], TrxR1 inh 19%[57.1 µM] and USP1-UAF1 inh inconclusive.
Screening Cc1ccc2[nH]c(=O)c(CN(Cc3cccnc3)Cc3nnnn3CC3CCCO3)cc2c1 (stereo not given) returned Coupling enz 0, GALK inhibitor 2%, TrxR1 substrate 4%[57.1 µM], TrxR1 inh 14%[57.1 µM] and USP1-UAF1 inh -19%.
Screening CCCCOc1ccc(CC(=O)N(C)OC)cc1 returned TrxR1 substrate 8% and TrxR1 inh 17%.
Screening NC(N)=NCCC[C@H](N)C(=O)NCC(=O)N[C@@H](CC(=O)O)C(=O)O returned Coupling enz 1.
O=C1CCCC2=C1C1(CCCCC1)N=C(Nc1nc3ccccc3o1)N2 was read as Coupling enz 1, GALK inhibitor 22µM*, TrxR1 substrate 6%, TrxR1 inh 16% and USP1-UAF1 inh -16%.
`O=C(NCc1ccccc1)c1nc(S(=O)(=O)Cc2ccc(F)cc2)ncc1Cl` gave TrxR1 substrate -1%, TrxR1 inh 3.5µM* and USP1-UAF1 inh inconclusive.
NC(=O)c1ccc2nc(-c3ccc(Oc4ccc(Cl)cc4)cc3)[nH]c2c1 was read as Coupling enz -5.
N#CC1=C(N)SC(N)=C(C#N)C1c1c(Cl)cccc1Cl was read as Coupling enz -51*, GALK inhibitor 1%, TrxR1 substrate -9%, TrxR1 inh -39% and USP1-UAF1 inh inconclusive.
Screening COc1ccccc1C(CCN(Cc1cccs1)C(C)=O)c1ccco1 (stereo not given) returned Coupling enz 6, GALK inhibitor 4%, TrxR1 substrate -2%, TrxR1 inh 45µM* and USP1-UAF1 inh -24%.
For NS(=O)(=O)c1ccc(S(=O)(=O)N2CCN(c3nc(-c4cccs4)nc4ccccc34)CC2)cc1 the results were TrxR1 substrate 3% and TrxR1 inh 6%.
`CCCNC(=O)Nc1cc(OCC)c(N2CCOCC2)cc1OCC` gave Coupling enz -53*, GALK inhibitor 2%, TrxR1 substrate 8%[57.1 µM], TrxR1 inh 8%[57.1 µM] and USP1-UAF1 inh -11%.
For CCC(=O)NC1=C(Cl)C(=O)C(NC(=O)CC)=C(Cl)C1=O the results were Coupling enz -90*, TrxR1 substrate -11%[57.1 µM], TrxR1 inh inconclusive and USP1-UAF1 inh 32µM*.
